# Data: the supplement of paper PMC10849652
# The full data set covers some 7,900 targets. This sample favours those with a hit. About 0.6% of all pairs of compound and target were hits. Unmarked numbers belong to inactive results.
# Assays:
# Test in all cases: log2 fold change, soluble protein after heating vs DMSO (PISA); higher = thermal stabilisation; K562 cells, 10 uM, 30 min; active = over 0.2 and 3.5 SD of the protein, either way, in both replicates (recomputed)
# saracatinib = compound: CN1CCN(CCOc2cc(OC3CCOCC3)c3c(Nc4c(Cl)ccc5c4OCO5)ncnc3c2)CC1 [saracatinib]
# Summary of the method: (§1)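 Values are thermal stability changes relative to control samples and are taken from duplicates. They are stated as log2 fold changes. Before quantification by TMTpro 16plex LC-MS/MS with equalised channel sums, K562 cells at 2×10^6 cells/mL were treated with 10 μM compound for 30 min, heated in aliquots for 3 min across 48°C-58°C, pooled, extracted in PBS with 0.5% NP-40 at 4°C, and centrifuged at 21,000xg for 90 min to give the soluble supernatant.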
# sotrastaurin = compound: CN1CCN(c2nc(C3=C(c4c[nH]c5ccccc45)C(=O)NC3=O)c3ccccc3n2)CC1 [sotrastaurin]
# Summary of the method: as §1
# alvocidib = compound: CN1CC[C@H](c2c(O)cc(O)c3c(=O)cc(-c4ccccc4Cl)oc23)[C@H](O)C1 [alvocidib]
# Summary of the method: as §1
# Tubastatin A = compound: CN1CCc2c(c3ccccc3n2Cc2ccc(C(=O)NO)cc2)C1 [Tubastatin A]
# Summary of the method: as §1
# [1] = compound: CNC(=O)C1=CC=CC=C1NC2=NC(=NC=C2Cl)NC3=C(C=C(C=C3)N4CCOCC4)OC
# Summary of the method: as §1
# defactinib = compound: CNC(=O)c1ccc(Nc2ncc(C(F)(F)F)c(NCc3nccnc3N(C)S(C)(=O)=O)n2)cc1 [defactinib]
# Summary of the method: as §1
# rucaparib = compound: CNCc1ccc(-c2[nH]c3cc(F)cc4c3c2CCNC4=O)cc1 [rucaparib]
# Summary of the method: as §1
# [2] = compound: CNc1nc(-c2ccc3c(N)n[nH]c3c2)cc(N2C[C@@H](C(=O)NC3CCCCC3)CC[C@H]2C)n1
# Summary of the method: as §1
# encorafenib = compound: COC(=O)N[C@@H](C)CNc1nccc(-c2cn(C(C)C)nc2-c2cc(Cl)cc(NS(C)(=O)=O)c2F)n1 [encorafenib]
# Summary of the method: as §1
# [3] = compound: COC(=O)[C@H](CCSC)NC(=O)C1=C(C=C(C=C1)NC[C@H](CS)N)C2=CC=CC=C2
# Summary of the method: as §1
# [4] = compound: COC1=CC=C(C=C1)CN2C=CC3=C2C=C(C=C3)C(=O)NO
# Summary of the method: as §1
# filanesib = compound: CON(C)C(=O)N1N=C(c2cc(F)ccc2F)S[C@@]1(CCCN)c1ccccc1 [filanesib]
# Summary of the method: as §1
# zotarolimus = compound: CO[C@H]1C[C@@H]2CC[C@@H](C)[C@@](O)(O2)C(=O)C(=O)N2CCCC[C@H]2C(=O)O[C@H]([C@H](C)C[C@@H]2CC[C@H](n3cnnn3)[C@H](OC)C2)CC(=O)[C@H](C)/C=C(\C)[C@@H](O)[C@@H](OC)C(=O)[C@H](C)C[C@H](C)/C=C/C=C/C=C/1C [zotarolimus]
# Summary of the method: as §1
# idasanutlin = compound: COc1cc(C(=O)O)ccc1NC(=O)[C@@H]1N[C@@H](CC(C)(C)C)[C@](C#N)(c2ccc(Cl)cc2F)[C@H]1c1cccc(Cl)c1F [idasanutlin]
# Summary of the method: as §1
# alisertib = compound: COc1cc(Nc2ncc3c(n2)-c2ccc(Cl)cc2C(c2c(F)cccc2OC)=NC3)ccc1C(=O)O [alisertib]
# Summary of the method: as §1
# [5] = compound: COc1cc2nc(-c3cc(F)ccc3O)nc(N[C@@H]3CNC[C@H]3C(C)(C)O)c2cc1OC
# Summary of the method: as §1
# gefitinib = compound: COc1cc2ncnc(Nc3ccc(F)c(Cl)c3)c2cc1OCCCN1CCOCC1 [gefitinib]
# Summary of the method: as §1
# [6] = compound: COc1cccc2cc(-c3nc([C@H]4CC[C@H](C(=O)O)CC4)n4ncnc(N)c34)[nH]c12
# Summary of the method: as §1
# lapatinib = compound: CS(=O)(=O)CCNCc1ccc(-c2ccc3ncnc(Nc4ccc(OCc5cccc(F)c5)c(Cl)c4)c3c2)o1 [lapatinib]
# Summary of the method: as §1
# pictilisib = compound: CS(=O)(=O)N1CCN(Cc2cc3nc(-c4cccc5[nH]ncc45)nc(N4CCOCC4)c3s2)CC1 [pictilisib]
# Summary of the method: as §1
# UniProt Q9Y2L5, sequence (Q9Y2L5 whole entry, looked up): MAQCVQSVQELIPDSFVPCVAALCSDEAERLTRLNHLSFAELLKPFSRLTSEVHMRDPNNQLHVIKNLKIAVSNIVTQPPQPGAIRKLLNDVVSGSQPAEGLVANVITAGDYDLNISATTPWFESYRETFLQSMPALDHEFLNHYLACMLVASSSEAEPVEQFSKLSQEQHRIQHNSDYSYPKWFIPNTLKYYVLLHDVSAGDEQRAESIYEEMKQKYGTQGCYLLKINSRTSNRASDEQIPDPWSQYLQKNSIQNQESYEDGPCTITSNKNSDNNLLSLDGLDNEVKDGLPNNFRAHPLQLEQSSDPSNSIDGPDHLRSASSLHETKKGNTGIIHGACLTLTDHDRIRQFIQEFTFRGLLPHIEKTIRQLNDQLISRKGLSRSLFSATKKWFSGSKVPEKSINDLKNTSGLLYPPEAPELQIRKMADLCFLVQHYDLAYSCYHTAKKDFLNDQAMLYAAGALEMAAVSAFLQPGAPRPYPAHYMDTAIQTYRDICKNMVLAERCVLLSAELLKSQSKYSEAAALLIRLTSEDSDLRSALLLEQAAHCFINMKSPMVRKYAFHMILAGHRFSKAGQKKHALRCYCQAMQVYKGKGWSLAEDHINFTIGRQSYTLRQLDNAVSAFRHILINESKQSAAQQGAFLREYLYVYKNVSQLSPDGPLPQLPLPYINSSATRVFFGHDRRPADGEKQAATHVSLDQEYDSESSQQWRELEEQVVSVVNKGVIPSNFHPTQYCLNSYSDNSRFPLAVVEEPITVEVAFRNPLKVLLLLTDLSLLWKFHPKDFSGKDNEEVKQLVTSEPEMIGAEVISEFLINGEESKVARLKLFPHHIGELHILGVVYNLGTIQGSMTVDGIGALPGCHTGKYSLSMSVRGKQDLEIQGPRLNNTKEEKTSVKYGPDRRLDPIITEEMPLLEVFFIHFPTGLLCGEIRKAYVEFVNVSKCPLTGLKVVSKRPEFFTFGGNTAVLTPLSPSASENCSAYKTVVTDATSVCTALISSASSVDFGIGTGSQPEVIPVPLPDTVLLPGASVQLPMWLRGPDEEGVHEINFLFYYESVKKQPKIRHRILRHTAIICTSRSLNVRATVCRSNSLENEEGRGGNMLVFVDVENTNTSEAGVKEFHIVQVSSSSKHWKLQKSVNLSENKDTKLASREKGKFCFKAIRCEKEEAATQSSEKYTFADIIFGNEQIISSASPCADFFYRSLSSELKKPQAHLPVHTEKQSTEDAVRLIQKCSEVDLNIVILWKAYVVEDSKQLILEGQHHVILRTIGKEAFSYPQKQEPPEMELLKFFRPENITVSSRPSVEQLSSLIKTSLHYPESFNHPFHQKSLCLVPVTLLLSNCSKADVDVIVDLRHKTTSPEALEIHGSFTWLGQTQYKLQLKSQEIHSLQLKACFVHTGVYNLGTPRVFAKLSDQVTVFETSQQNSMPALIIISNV
# UniProt Q01081, sequence (Q01081 whole entry, looked up): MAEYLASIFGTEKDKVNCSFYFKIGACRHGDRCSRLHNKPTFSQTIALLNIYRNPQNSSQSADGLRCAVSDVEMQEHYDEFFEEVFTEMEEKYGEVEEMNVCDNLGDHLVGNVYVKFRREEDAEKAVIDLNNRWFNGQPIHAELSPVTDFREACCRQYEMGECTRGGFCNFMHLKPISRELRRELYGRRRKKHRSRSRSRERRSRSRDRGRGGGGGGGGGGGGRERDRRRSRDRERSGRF
# UniProt Q99986, sequence (Q99986 whole entry, looked up): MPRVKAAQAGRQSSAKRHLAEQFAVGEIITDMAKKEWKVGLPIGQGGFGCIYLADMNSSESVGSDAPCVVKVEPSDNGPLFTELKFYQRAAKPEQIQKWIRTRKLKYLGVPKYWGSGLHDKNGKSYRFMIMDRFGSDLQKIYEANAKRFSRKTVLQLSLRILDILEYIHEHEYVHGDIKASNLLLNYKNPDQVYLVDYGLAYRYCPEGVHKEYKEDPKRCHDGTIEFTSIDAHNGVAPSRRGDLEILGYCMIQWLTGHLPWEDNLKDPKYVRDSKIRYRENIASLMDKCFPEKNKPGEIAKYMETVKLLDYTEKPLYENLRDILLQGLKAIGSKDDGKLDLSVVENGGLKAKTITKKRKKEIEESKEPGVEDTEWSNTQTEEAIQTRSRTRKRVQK
# UniProt P43897, sequence (P43897 whole entry, looked up): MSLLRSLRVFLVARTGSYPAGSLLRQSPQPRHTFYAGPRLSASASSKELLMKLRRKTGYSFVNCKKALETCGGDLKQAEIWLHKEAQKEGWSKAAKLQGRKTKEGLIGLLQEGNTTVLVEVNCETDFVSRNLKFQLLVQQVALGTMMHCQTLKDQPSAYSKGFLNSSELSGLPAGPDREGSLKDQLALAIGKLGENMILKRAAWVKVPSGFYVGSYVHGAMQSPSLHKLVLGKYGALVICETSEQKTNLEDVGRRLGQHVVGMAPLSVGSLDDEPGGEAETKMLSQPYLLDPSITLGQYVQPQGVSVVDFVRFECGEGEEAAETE
# UniProt Q9Y4E6, sequence (Q9Y4E6 whole entry, looked up): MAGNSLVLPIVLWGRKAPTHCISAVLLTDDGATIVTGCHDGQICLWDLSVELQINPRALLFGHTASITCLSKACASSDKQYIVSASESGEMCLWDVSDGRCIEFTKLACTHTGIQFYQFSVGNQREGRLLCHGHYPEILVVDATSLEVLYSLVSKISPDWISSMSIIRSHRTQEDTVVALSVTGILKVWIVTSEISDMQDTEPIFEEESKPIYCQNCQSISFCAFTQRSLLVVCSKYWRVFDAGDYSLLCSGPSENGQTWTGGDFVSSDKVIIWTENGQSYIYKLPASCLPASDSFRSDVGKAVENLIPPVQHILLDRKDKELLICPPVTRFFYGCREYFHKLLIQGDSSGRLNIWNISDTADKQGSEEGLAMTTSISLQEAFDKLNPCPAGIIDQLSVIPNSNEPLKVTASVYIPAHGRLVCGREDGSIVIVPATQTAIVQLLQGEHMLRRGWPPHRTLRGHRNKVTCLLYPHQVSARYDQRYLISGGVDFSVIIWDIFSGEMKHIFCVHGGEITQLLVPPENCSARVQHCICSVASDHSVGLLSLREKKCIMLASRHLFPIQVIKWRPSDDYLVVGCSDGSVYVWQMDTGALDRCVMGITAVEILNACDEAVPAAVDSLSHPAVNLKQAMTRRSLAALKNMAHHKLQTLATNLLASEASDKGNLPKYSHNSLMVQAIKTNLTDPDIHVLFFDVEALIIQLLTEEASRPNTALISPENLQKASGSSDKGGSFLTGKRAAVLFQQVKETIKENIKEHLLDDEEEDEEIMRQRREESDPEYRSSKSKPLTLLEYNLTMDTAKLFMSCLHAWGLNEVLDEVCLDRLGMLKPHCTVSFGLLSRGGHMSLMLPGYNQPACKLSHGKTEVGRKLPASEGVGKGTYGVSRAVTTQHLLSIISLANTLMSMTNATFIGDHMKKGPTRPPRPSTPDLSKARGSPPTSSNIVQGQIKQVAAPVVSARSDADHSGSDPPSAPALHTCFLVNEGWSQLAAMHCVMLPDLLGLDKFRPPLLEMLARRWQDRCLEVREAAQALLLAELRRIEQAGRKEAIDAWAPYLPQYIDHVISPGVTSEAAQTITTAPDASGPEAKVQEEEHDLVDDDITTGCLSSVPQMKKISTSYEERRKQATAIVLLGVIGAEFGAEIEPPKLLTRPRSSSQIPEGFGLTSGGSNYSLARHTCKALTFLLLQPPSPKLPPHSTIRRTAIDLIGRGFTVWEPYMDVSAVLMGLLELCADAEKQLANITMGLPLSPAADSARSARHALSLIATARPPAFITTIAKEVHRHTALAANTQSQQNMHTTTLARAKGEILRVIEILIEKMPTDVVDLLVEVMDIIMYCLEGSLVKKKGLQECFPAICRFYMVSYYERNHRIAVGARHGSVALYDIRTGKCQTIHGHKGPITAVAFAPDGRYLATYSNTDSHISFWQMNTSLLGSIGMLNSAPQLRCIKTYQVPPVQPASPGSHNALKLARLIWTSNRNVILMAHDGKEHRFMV
# UniProt Q14157, sequence (Q14157 whole entry, looked up): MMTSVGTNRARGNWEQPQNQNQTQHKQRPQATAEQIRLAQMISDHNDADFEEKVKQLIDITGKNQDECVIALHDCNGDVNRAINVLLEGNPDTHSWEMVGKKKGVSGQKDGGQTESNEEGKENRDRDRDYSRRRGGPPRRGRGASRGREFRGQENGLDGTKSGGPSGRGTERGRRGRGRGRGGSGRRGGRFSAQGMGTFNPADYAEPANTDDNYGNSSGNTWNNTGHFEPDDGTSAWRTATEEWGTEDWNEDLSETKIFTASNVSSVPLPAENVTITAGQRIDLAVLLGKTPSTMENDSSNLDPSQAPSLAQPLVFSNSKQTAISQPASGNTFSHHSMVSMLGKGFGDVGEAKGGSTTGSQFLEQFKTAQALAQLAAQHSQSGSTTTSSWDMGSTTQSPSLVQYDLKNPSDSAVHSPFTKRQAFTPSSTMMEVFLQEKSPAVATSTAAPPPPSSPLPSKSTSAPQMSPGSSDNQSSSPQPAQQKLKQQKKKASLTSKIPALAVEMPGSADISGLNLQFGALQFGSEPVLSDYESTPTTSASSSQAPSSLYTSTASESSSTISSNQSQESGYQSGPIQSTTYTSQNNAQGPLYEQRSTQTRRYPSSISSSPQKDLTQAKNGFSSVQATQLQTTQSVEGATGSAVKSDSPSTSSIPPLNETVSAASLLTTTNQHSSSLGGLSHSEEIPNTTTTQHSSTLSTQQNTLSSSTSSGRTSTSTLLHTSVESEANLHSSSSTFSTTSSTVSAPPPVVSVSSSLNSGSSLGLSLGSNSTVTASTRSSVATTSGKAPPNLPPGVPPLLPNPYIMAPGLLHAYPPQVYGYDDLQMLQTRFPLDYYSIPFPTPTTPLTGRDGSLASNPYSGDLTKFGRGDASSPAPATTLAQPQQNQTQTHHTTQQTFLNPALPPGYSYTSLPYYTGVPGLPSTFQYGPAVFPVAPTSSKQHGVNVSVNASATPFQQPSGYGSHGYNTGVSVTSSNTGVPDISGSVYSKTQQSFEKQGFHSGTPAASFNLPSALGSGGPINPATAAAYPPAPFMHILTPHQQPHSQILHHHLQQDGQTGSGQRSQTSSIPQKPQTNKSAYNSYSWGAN
Target,log2 fold change (saracatinib),log2 fold change (sotrastaurin),log2 fold change (alvocidib),log2 fold change (Tubastatin A),log2 fold change [1],log2 fold change (defactinib),log2 fold change (rucaparib),log2 fold change [2],log2 fold change (encorafenib),log2 fold change [3],log2 fold change [4],log2 fold change (filanesib),log2 fold change (zotarolimus),log2 fold change (idasanutlin),log2 fold change (alisertib),log2 fold change [5],log2 fold change (gefitinib),log2 fold change [6],log2 fold change (lapatinib),log2 fold change (pictilisib)
WDR7 (UniProt Q9Y4E6),0.024,0.041,0.04,-0.047,-0.114,-0.3,0.128,-0.015,-0.174,-0.373,-0.04,0.084,0.045,-0.016,-0.076,-0.102,-0.027,-0.074,0.003,-0.097
UHRF1BP1 (UniProt Q6BDS2),0.011,0.049,-0.043,0.016,-0.013,-0.064,-0.007,0.048,-0.012,0.017,-0.025,0.079,0.161,-0.029,-0.033,0.104,0.045,0.037,0.038,0.032
TMEM173 (UniProt Q86WV6),-0.002,-0.023,-0.07,0.03,0.014,-0.055,-0.078,0.034,0.062,-0.005,-0.177,0.007,0.025,-0.209,-0.073,0.034,-0.013,-0.008,-0.062,-0.037
VPS51 (UniProt Q9UID3),-0.029,-0.097,-0.113,0.029,-0.011,-0.056,0.041,-0.034,0.046,0.002,0.029,-0.024,-0.01,-0.098,-0.092,0.055,0.019,-0.057,-0.032,0.013
UFL1 (UniProt O94874),-0.033,-0.035,0.027,0.076,0.018,-0.045,0.1,0,0.121,-0.119,0.029,-0.022,0.025,-0.108,-0.074,0.212,0.003,-0.071,-0.017,0.016
WDR43 (UniProt Q15061),0.031,0.014,0.062,-0.045,0.001,0.101,0.07,-0.002,-0.009,-0.007,-0.014,-0.019,-0.017,-0.072,-0.061,0.058,-0.006,0.042,-0.025,0.06
U2AF1 isoform 2 (UniProt Q01081),-0.027,-0.062,-0.064,0.042,-0.104,-0.086,0.045,-0.009,0.041,-0.075,0.165,0.034,0.043,0.055,-0.019,0.06,0.036,0.045,0,0.069
TRAPPC8 (UniProt Q9Y2L5),-0.017,-0.044,-0.055,-0.004,0.014,-0.104,0.074,0.008,0.032,-0.032,0.032,-0.017,0.03,-0.059,0.003,0.013,0.009,-0.021,0.021,-0.001
UXT isoform 2 (UniProt Q9UBK9),0.031,-0.056,-0.01,0.077,-0.191,0,0.049,-0.027,-0.018,-0.078,0.473 (active),0.001,-0.067,0.026,-0.016,0.033,0.049,-0.025,0.077,0.25
VRK1 (UniProt Q99986),-0.057,0.152,0.285,0.07,0.05,-0.041,0.048,0.108,0.043,-0.04,0.098,-0.07,-0.123,-0.119,0.06,0.316,-0.018,-0.003,-0.059,0.086
UBAP2L isoform 1 (UniProt Q14157),-0.001,0.063,-0.092,-0.016,0.038,-0.02,-0.017,-0.073,-0.014,-0.015,0.016,-0.014,0.011,0.059,-0.05,0.213,0.074,0.103,-0.248,-0.114
TSFM (UniProt P43897),0.057,-0.157,-0.132,0.063,0.021,-0.166,-0.001,-0.073,0.167,-0.082,0.152,-0.146,0.042,0.039,0.047,0.12,0.117,-0.002,-0.006,0.066
